# In PubChem BioAssay AID1259374 (The Scripps Research Institute Molecular Screening Center, 2018):
# About 5,900 (0.91%) of roughly 650,000 compounds were called active. No stated cut-off is given here; in the data, active means inhibition above about 50%; inactive means the rest. The full list was thinned out, with actives kept by preference.
# Molecular target: Microphthalmia-associated transcription factor (Homo sapiens) (UniProt O75030)
# Experiment: MITF inhibitors, primary screen, biochemical, AlphaScreen, human (AID 1259374);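 further: 0% = vehicle wells with protein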
# Conditions: AlphaScreen MITF homodimerization, bead proximity signal; at 2.6 µM; active compounds read high
# Microphthalmia-associated transcription factor (Homo sapiens), sequence (O75030 whole entry, looked up): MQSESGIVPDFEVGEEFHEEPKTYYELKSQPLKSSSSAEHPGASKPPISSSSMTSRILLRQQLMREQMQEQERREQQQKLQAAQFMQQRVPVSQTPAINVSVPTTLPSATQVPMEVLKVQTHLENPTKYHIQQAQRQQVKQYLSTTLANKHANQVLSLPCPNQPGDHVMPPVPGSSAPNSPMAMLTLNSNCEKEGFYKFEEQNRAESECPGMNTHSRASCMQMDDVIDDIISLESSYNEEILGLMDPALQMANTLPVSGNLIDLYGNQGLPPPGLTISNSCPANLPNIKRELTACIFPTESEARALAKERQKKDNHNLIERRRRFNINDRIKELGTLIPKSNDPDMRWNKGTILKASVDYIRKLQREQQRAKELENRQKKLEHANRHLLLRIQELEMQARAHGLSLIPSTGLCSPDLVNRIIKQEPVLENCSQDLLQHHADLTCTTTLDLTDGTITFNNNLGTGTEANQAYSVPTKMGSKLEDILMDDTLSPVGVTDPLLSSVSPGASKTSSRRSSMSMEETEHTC
row,Structure (SMILES),inhibition
1,CC(=O)NS(=O)(=O)c1ccc(-c2ccc(C=C(C#N)C#N)o2)cc1,64.8% (active)
2,CN1CCN(Cc2c(O)ccc3c2O/C(=C\c2ccccc2Cl)C3=O)CC1,2.25% (inactive)
3,N#Cc1ccc(OCC(=O)Nc2ccccc2Cl)cc1,12.2% (inactive)
4,Clc1cc(Cl)c(OCCOc2ccccc2)c(/C=N/n2cnnc2)c1,-17.6% (inactive)
5,CC(=O)c1cccc(-c2nc(C)cc(NCc3nc4ccccc4[nH]3)n2)c1,-6.7% (inactive)
6,Cc1cc(OCCN2CCN(C)CC2)ccc1C(C)C,59.4% (active)
7,COc1ccc(OC)c(CN2CCN(Cc3ccccc3OC)CC2)c1,65.1% (active)
8,Cn1c(=O)oc2cc(S(=O)(=O)N3CCC(C(=O)NC(C)(C)C)CC3)ccc21,70.2% (active)
9,CC1CCCC(N2CCN(Cc3ccccc3Cl)CC2)C1 (configuration not stated),63.2% (active)
10,O=C(CNCCC1=CCCCC1)Nc1ccc(N2CCCC2)cc1,10.5% (inactive)
11,CCc1ccc(OCCCCn2ccnc2)cc1,62.2% (active)
12,C/C(=N\NC(=O)C(O)(c1ccccc1)c1ccccc1)c1ccccc1O,-4.23% (inactive)
13,O=S(=O)(c1ccc(C2Nc3ccc(Cl)cc3C3C=CCC32)cc1)N1CCOCC1 (configuration not stated),-9.39% (inactive)
14,COc1cccc(OC)c1C(=O)NNC(=O)c1cccc(C)c1O,-15.2% (inactive)
15,CCc1ccc(C(=O)N2CCN3C(=O)[C@H](CO)NC(=O)[C@H]3C2)cc1,-8.93% (inactive)
16,Cc1sc(NC(=O)c2ccco2)c(C(c2ccccn2)N2CCN(C)CC2)c1C (configuration not stated),12.4% (inactive)
17,O=C(Oc1ccc2sc(=O)oc2c1)c1cccc(C(F)(F)F)c1,-7.72% (inactive)
18,O=C(O)C1c2ccccc2C(=O)N(Cc2ccc(F)cc2)C1c1cccc(F)c1 (configuration not stated),10.8% (inactive)
19,N#Cc1nc(COc2cccc(Cl)c2)oc1NCCCn1ccnc1,62.2% (active)
20,COc1ccc(-n2nc(C(=O)N3CCC(C(N)=O)CC3)c3ccccc3c2=O)c(OC)c1,11.6% (inactive)
21,CCOc1cccc(C2C(C(=O)OCCOc3ccccc3)=C(C)NC3=C2C(=O)CCC3)c1 (configuration not stated),59.2% (active)
22,CC(=O)Oc1ccccc1C(=O)Nc1ccc(Cl)c(Cl)c1,0.46% (inactive)
23,O=C(O)CCC(C(=O)O)N1C(=O)/C(=C\c2ccco2)SC1=S (configuration not stated),62.6% (active)

row,Structure (SMILES),inhibition
1,CCOc1cccc(CN2CCCCC2)c1O,12.8% (inactive)
2,c1ccc(CSc2nc(C3CC3)nc3ccccc23)nc1,-3.42% (inactive)
3,COc1ccc(C2=NNc3cccc4c(OC)ccc2c34)cc1OC,51.8% (active)
4,Cc1nnc(NC(=O)CSc2nc(C3CCCCC3)nc3ccccc23)s1,-12.8% (inactive)
5,O=C(c1ccccc1)N1CCN(Cc2ccc(Cl)cc2)CC1,48.9% (inactive)
6,O=C(O)C1Nc2ccc(Cl)cc2C2C=CCC12 (configuration not stated),77% (active)
7,CC(C)[C@@H](CO)Nc1ccc2ncc(-c3ccccc3F)n2n1,-14.3% (inactive)
8,O=C(Cn1nnc2ccccc21)N/N=C/c1c(O)ccc2ccccc12,14.9% (inactive)
9,CCS(=O)(=O)N1CCC(N2CCN(c3ccccc3)CC2)CC1,11.4% (inactive)
10,CC(=O)c1cccc(N2C(=O)c3ccc([N+](=O)[O-])cc3C2=O)c1,4.17% (inactive)
11,Cc1ccc(C(C)C)c(OCCCn2ccnc2)c1,9.69% (inactive)
12,CCc1ccc(NS(=O)(=O)c2ccc3c(c2)CCN3C(=O)C2CC2)cc1,2.16% (inactive)
13,COc1ccccc1N(C(C)=O)C1C=CS(=O)(=O)C1 (configuration not stated),1.71% (inactive)
14,COc1ccccc1CNC(=O)c1ccccc1Br,7.79% (inactive)
15,O=C(Cc1csc(Nc2ccc(Cl)cn2)n1)NCc1ccccc1Cl,13.2% (inactive)
16,O=C(NC1CC1)C1CCC(=O)N1Cc1ccccc1Cl (configuration not stated),-6.74% (inactive)
17,O=C(CN1CCCCCC1)N/N=C/c1ccc(Cl)cc1,20% (inactive)
18,COc1cccc(OC)c1C(=O)N1CCN(Cc2cccnc2)CC1,79.5% (active)
19,O=C(CCN1C(=O)C2C3C=CC(C3)C2C1=O)Nc1ncc(S(=O)(=O)c2ccc([N+](=O)[O-])cc2)s1 (configuration not stated),2.57% (inactive)
20,CC(=O)/C=C/c1oc2ccccc2c1-c1ccc(C)o1,21.6% (inactive)
21,O=C(CNC1CCCC1)Nc1ccc(N2CCCC2)cc1,6.86% (inactive)
22,COc1cccc(CN2CCC(C(=O)NC(C)(C)C)CC2)c1,18.9% (inactive)
23,COc1cc(N/N=C(\C)c2ccc([N+](=O)[O-])cc2)ncn1,9.19% (inactive)

row,Structure (SMILES),inhibition
1,CC(C)(CO)NC(=O)CCC1(Cc2ccc3ccccc3c2)CCC(=O)N1 (configuration not stated),5.16% (inactive)
2,O=C(Nc1nc(-c2ccc(Br)cc2)cs1)N1CCOCC1,6.09% (inactive)
3,COc1ccc(C(=O)N/N=C/c2c(O)ccc3ccccc23)cc1,16.9% (inactive)
4,CC1CCC2C(=O)N(C(CC(=O)O)c3ccco3)C(=O)C2C1 (configuration not stated),32.9% (inactive)
5,Cc1cccc(Nc2nc(=O)[nH]nc2C)c1,13.2% (inactive)
6,Cc1nnc(SCC(=O)Nc2ccc(Cc3ccc(NC(=O)CSc4nnc(C)s4)c(C(=O)O)c3)cc2C(=O)O)s1,10.6% (inactive)
7,CCCNCc1nc(-c2ccc(OC)c(OC)c2)no1,11.7% (inactive)
8,O=C(Nc1cccc(Cl)c1N1CCN(Cc2ccco2)CC1)c1ccc(Br)o1,-6.95% (inactive)
9,COc1ccc(OCCSc2nnc3nc(C)cc(C)n23)cc1,7.82% (inactive)
10,Cc1ccc(/C=C2\SC(=S)N(c3cccc(O)c3)C2=O)o1,13.4% (inactive)
11,Cc1cccc(NC(=O)CNCCN2CCCCC2)c1C,62.5% (active)
12,Cc1cnc(NCc2ccc3c(c2)OCO3)nc1Nc1ccccc1,69.7% (active)
13,CCN(C(=O)Cc1nc(N)n[nH]1)C1(C(=O)Nc2ccc(C)cc2)CCCCC1,63% (active)
14,O=C(c1cccs1)N1CCN(S(=O)(=O)c2ccc(Cl)cc2)CC1,-0.92% (inactive)
15,Cc1c2c(c(O)c3c(O)cccc13)C(=O)OC2[C@@H]1C(N(C)C)C(O)=C(C(N)=O)C(=O)[C@H]1O (some centres not stated),108% (active)
16,COC(=O)c1ccc(N2CCOCC2)c([N+](=O)[O-])c1,10.3% (inactive)
17,CCCS(=O)(=O)N1CCN(C(C)C)CC1,87.2% (active)
18,Clc1cccc(CN2CCN(c3ccccn3)CC2)c1,50.1% (inactive)
19,Cn1c(=O)oc2cc(S(=O)(=O)N3CCC(C(=O)NCCC4=CCCCC4)CC3)ccc21,-12.8% (inactive)
20,CCCCC(=O)NC(c1ccco1)c1ccc2cccnc2c1O (configuration not stated),33% (inactive)
21,Cc1c(C(=O)C(=O)N2CCCC2)c2ccccc2n1C,-1.62% (inactive)
22,N#CC1=C(N)N(c2sc3c(c2C#N)CCCC3)C2=C(C(=O)CCC2)C1c1ccc(Br)s1 (configuration not stated),13.4% (inactive)
23,COc1cc2nc(-c3cccc(C(C)=O)c3)nc(Nc3ccc(N4CCOCC4)cc3)c2cc1OC,1.79% (inactive)

row,Structure (SMILES),inhibition
1,O=c1c2ccccc2[nH]c(=S)n1NS(=O)(=O)c1ccccc1,0.19% (inactive)
2,CN(C)S(=O)(=O)c1ccc(C(=O)NCc2nnc(SCC(=O)N3N=C(c4cccs4)CC3c3ccc(F)cc3)n2C)cc1 (configuration not stated),-5.15% (inactive)
3,CCOC(=O)c1ccc(-n2c(=S)sc3c2nc(SCC(=O)N2CCCC2)n2c4ccccc4nc32)cc1,-3.4% (inactive)
4,CCCS(=O)(=O)N1CCC(O)(c2cccnc2)CC1,13.4% (inactive)
5,CCCS(=O)(=O)N1CCN(Cc2ccc(OC)c(OCc3ccccc3)c2)CC1,52.7% (active)
6,CC1(C(=O)O)NC(c2cc(Cl)cc(Cl)c2O)C2C(=O)N(c3ccccc3)C(=O)C21 (configuration not stated),-2.7% (inactive)
7,CC(C)(C)n1nnnc1C(c1ccc(Cl)cc1)N1CCSCC1 (configuration not stated),-19.9% (inactive)
8,Cc1nnc2n1NC(c1ccc(F)cc1)C(C(=O)Nc1ccccc1C(F)(F)F)S2 (configuration not stated),-7.82% (inactive)
9,COc1cc(-c2cn[nH]c2)ccc1C(=O)NCC(C)c1cccs1 (configuration not stated),0.52% (inactive)
10,CCOC(=O)C1CCN(c2nc(-c3cccc(C)c3)nc3ccccc23)CC1,0.58% (inactive)
11,OC1CCCN(Cc2ccc3c(c2)OCO3)C1 (configuration not stated),6.89% (inactive)
12,O=C(NCCOc1ccccc1)c1cc(-c2ccccc2)nc2c(Cl)cccc12,-8.8% (inactive)
13,O=[N+]([O-])c1ccc(OCc2nnc(SCCN3CCOCC3)n2-c2ccccc2)cc1,53.2% (active)
14,COc1cccc(/C=C(\C#N)c2nc3ccc(C)cc3[nH]2)c1OC,7.46% (inactive)
15,OCCN1CCN(CC(O)COCCOc2ccc(Cl)cc2)CC1 (configuration not stated),-9.2% (inactive)
16,CC(=O)Nc1cc(C(=O)NCCN2CCOCC2)cc(-n2ncc3cc(Nc4c(Cl)cccc4Cl)ccc32)c1,-3% (inactive)
17,COCCNc1cc(-c2ccc(F)cc2)nc(C)n1,14.6% (inactive)
18,O=C(O)CN1C(=O)/C(=C\c2ccc(O)c(Br)c2)SC1=S,17.2% (inactive)
19,CCOc1ccccc1N1CCN(Cc2cc(OC)c(O)c([N+](=O)[O-])c2)CC1,55.2% (active)
20,O=C(NCc1ccco1)c1ccc2c(c1)C(=O)N(Cc1cccnc1)C2=O,-3.01% (inactive)
21,Cc1cc(Cl)c(OCCN2CCOCC2)c(Br)c1,33.1% (inactive)
22,O=c1c2c(nc(SCc3ccccc3)n1-c1ccccc1)-c1ccccc1CC21CCCC1,7.99% (inactive)
23,Cc1ccc(C)c(NCN2C(=O)CSC2=O)c1,17.9% (inactive)
